Hits are enriched below; roughly 3.1% of the tested compounds scored in any of these assays.
HSF1 activator = increases HSF-1 driven luciferase reporter signal | NIH3T3-HGL HSF-1 luciferase reporter, MG132, 8 h; 100% = twice DMSO control signal | activation, % at 9 µM | 1.7% of 300,000 active;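 active = mean replicate activation of at least 50% with a set share of replicates each reaching 50%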
HSP90 refold inh = inhibitors of HSP90 luciferase refolding in rabbit reticulocyte lysate. AID 1789. 0.91% of 290,000 active. inhibition, % at 5.6 µM. luciferase refolding luminescence, 3 h;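 active = inhibition above the screen-wide mean plus 3 SD, computed separately per campaign, cut at about 16% in these data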;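 note: inhibitors lower the luminescence because luciferase stays unfolded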
HIF act = HIF pathway transcriptional activation; U2OS HRE-luciferase reporter, luminescence; normalized: DMSO 0%, desferrioxamine 100%; activation, % at 7.5 µM (by protocol); 0.32% of 300,000 active; AID 1910;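 active = mean activation of at least 10% of the iron chelator positive control signal, with at least half of replicates also reaching 10%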
HSF1 inh = HSF1 inhibition. activity change, negative = inhibition, % at 7.5 µM (by protocol). 0.77% of 300,000 active. NIH3T3-HGL HSE-luciferase, MG132-induced, luminescence 8 h; stronger effect = lower value;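 active = more than half of replicate wells show activity change below -50%, luminescence cut by over half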;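 note: luciferase reports HSF-1 transcriptional activity via heat shock element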
ARNT-TACC3 inh = disruptors of human ARNT/TACC3 interaction | inhibition, % at 9.99 µM | AlphaScreen His-ARNT PAS-B/GST-TACC3 binding, luminescence; TACC3 fragment carries E629A point mutation | AID 623870 | Q9Y6A5 | 0.66% of 390,000 active;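 active = mean inhibition of replicates at least 50% and at least half of replicates each reaching 50%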
A number is an active result; 0 = inactive; - = no result given.

SMILES	HSF1 activator	HSP90 refold inh	HIF act	HSF1 inh	ARNT-TACC3 inh
Cc1ccc(Nc2nc(-c3c(C)nc4ncccn34)cs2)cc1	0	0	0	0	0
O=C(c1ccc(Cl)cc1)C(CN1CCCCC1)c1ccccc1 (configuration not stated)	106.8	0	0	0	0
Cc1ccc(-c2nc3ccccn3c2C=O)cc1	0	0	0	0	0
COc1ccc(N=C2C(=Nc3ccc(OC)cc3)N(c3ccc(N(C)C)cc3)C(=S)N2c2ccc(OC)cc2)cc1	63	0	0	0	0
Cc1noc(C)c1NC(=O)N(C)C[C@@H]1Oc2ccc(NC(=O)Nc3ccc(F)cc3)cc2CC(=O)N([C@@H](C)CO)C[C@@H]1C	-	-	-	-	0
COc1ccccc1-c1cnc2c(c1)C(=O)N([C@H](C)CO)C[C@@H](C)[C@H](CN(C)CC1CCOCC1)O2	-	-	-	-	0
COc1ccc(CN2CCN(S(=O)(=O)c3ccccc3)CC2)cc1Br	0	0	0	-61	0
C[C@H](NC(=O)[C@@H]1[C@@H](CO)[C@@H]2Cn3c(ccc(C4=CCCCC4)c3=O)[C@H]1N2)c1ccccc1	-	-	-	-	0
Cc1nc(S(=O)(=O)c2ccc(Cl)cc2)c(NCc2ccccc2)o1	64	0	0	0	0
COc1cc2c(cc1OC)CN(c1ccc(C(F)(F)F)cn1)CC2	102	0	0	0	0
Cc1ccc(-c2nc3ncccn3c2NC2CCCC2)o1	0	0	0	0	0
COc1ccc(N/N=C/c2c(C(=O)O)ccc3ccccc23)cc1	0	0	50	0	0
COc1cccc2oc3ccc(C#Cc4ccccn4)cc3c(=O)c12	61	17	0	0	0
OC[C@H]1[C@@H](c2ccc(C3=CCCC3)cc2)[C@H]2CN(CCC(F)(F)F)CCCCN21	-	-	-	-	0
Cc1noc(C)c1NC(=O)N[C@@H]1C=C[C@@H](CC(=O)N2CCCCC2)O[C@@H]1CO	-	-	-	-	0
O=C(Nc1ccc2c(c1)[C@H]1C[C@H](CC(=O)N3CCCCC3)O[C@@H](CO)[C@H]1O2)NC1CCCC1	-	-	-	-	0
C/C(=N\NC(=O)c1ccco1)c1ccc(NC(=O)c2ccccc2)cc1	94.2	0	0	0	0
O=C(C[C@@H]1C=C[C@H](NS(=O)(=O)c2ccc(F)cc2)[C@H](CO)O1)N1CCC(Cc2ccccc2)CC1	-	-	-	-	0
Cc1ccc(NS(=O)(=O)c2ccc(-c3ccc(=O)[nH]n3)o2)cc1	0	0	0	0	0
Cc1ccc(NC(=O)c2c(Cl)n(C)c3ccccc23)cc1	72	0	0	0	0
CCOC(=O)c1ccc(N=c2sc(C(=O)OC)cc(=O)n2Cc2ccco2)cc1	107	0	0	0	0
CCC(=O)Nc1nc(C)c(-c2csc(Nc3cccc(C(=O)O)c3)n2)s1	0	0	0	0	0
CC1Cc2ccccc2N1C(=O)CSc1ccccc1 (configuration not stated)	0	0	0	0	0
CCCc1nnc(NC(=O)c2nc(S(=O)(=O)Cc3cccc(C)c3)ncc2Cl)s1	0	0	0	-60	0
Cc1cccc(NC(=O)C2CC(=O)NC(Nc3nc4ccccc4s3)=N2)c1 (configuration not stated)	0	0	99	0	-
SMILES	HSF1 activator	HSP90 refold inh	HIF act	HSF1 inh	ARNT-TACC3 inh
Cc1ccccc1N1CCN(S(=O)(=O)Cc2ccccc2)CC1	52	0	0	0	0
Nc1nc(N)c2sc3nc4c(cc3c2n1)CCC4	0	0	0	0	76.1
CN(C)C(=O)C[C@H]1CC[C@@H]2[C@H](COC[C@@H](O)CN2Cc2ccc(C(F)(F)F)cc2)O1	-	-	-	-	0
Cc1ccc(S(=O)(=O)NNC(=O)c2cnn(-c3ccc(Cl)cc3)c2C(F)(F)F)cc1	61	0	0	0	0
C[C@@H]1CCCCO[C@@H](CN(C)C(=O)Nc2cccc3ccccc23)[C@H](C)CN([C@H](C)CO)C(=O)c2cc(NC(=O)Cc3ccccc3)ccc2O1	-	-	-	-	0
CC(=O)c1cccc(NC(=O)CN2C(=S)NC(C)(C)CC2C)c1 (configuration not stated)	0	0	0	-62.0	0
CC(C)=C1C2CCC1C1C(=O)N(c3ccc(C)c(C)c3)C(=O)C21 (configuration not stated)	0	0	0	-71	0
O=C(O)c1ccc(N=NN2CCCC2)cc1	0	0	0	0	0
CC1(C)SC(=S)N(/N=C/c2ccccc2O)C1N(O)C(=O)Nc1ccccc1 (configuration not stated)	0	0	0	0	48
O=C(CS(=O)(=O)c1ccccc1)c1cc2cc(F)ccc2oc1=O	325	0	0	0	0
Cc1ccc2nc(-c3ccc(NC(=O)Cc4cccs4)cc3)[nH]c2c1	76	0	-	0	0
C[C@H]1CN([C@@H](C)CO)C(=O)c2cc(-c3cccnc3)cnc2O[C@@H]1CN(C)Cc1ccc(-c2ccccc2)cc1	-	-	-	-	0
COc1ccc(NC(C)C(=O)N/N=C/c2ccc([N+](=O)[O-])s2)cc1 (configuration not stated)	0	0	0	0	0
Cc1ccc(-c2nnn(CC(=O)N(Cc3cccs3)C(C(=O)NC3CCCC3)c3ccncc3)n2)cc1 (configuration not stated)	0	0	0	-55	0
C(=N/Nc1nccs1)/c1cccnc1	0	0	0	0	0
CCCC(c1nnnn1C(C)(C)CC)N(Cc1ccco1)Cc1cc2ccc(OC)cc2[nH]c1=O (configuration not stated)	57	0	0	0	0
Cc1ccc(C(=O)C(C(=O)/C=C/c2ccccc2)=C2SCCCS2)cc1	136	0	0	0	0
COc1cccc(C2c3[nH]c4ccccc4c3CCN2Cc2ncc[nH]2)c1 (configuration not stated)	0	0	0	0	53
C[C@H](CO)N1C[C@H](C)[C@H](CN(C)C(=O)NC2CCCCC2)Oc2ncc(C#Cc3cccc(F)c3)cc2C1=O	-	-	-	-	0
CCCCn1c(N)c(S(=O)(=O)c2ccc(C)cc2)c2nc3ccccc3nc21	0	0	0	0	0
C[C@@H]1CCCCO[C@H](CN(C)C(=O)C2CCCCC2)[C@H](C)CN([C@@H](C)CO)C(=O)c2cc(NC(=O)CCC(F)(F)F)ccc2O1	-	-	-	-	0
Cc1ccc(S(=O)(=O)/C(=C/Cl)NC(=O)c2ccccc2)cc1	90.5	0	0	0	0
COC(=O)c1ccccc1NC(=S)N(Cc1ccc2c(c1)OCO2)Cc1cc2ccc(OC)cc2[nH]c1=O	90	0	0	0	0
CCCNC(=O)[C@H]1[C@H](CO)[C@H]2Cn3c(ccc(/C=C/c4ccccc4)c3=O)[C@@H]1N2C(=O)c1ccccc1	-	-	-	-	0
O=C(C[C@H]1CC[C@@H](NC(=O)Nc2cc(F)ccc2F)[C@H](CO)O1)Nc1ccc(-c2ccccc2)cc1	-	-	-	-	48
SMILES	HSF1 activator	HSP90 refold inh	HIF act	HSF1 inh	ARNT-TACC3 inh
CCOC(=O)C(C(=O)OCC)C(Nc1ccc(Br)cc1)c1ccccc1 (configuration not stated)	301	0	0	0	0
COc1cccc2c1C(=O)c1c(O)c3c(c(O)c1C2=O)C[C@@](O)(C(=O)CO)C[C@@H]3O[C@H]1C[C@H](N)[C@@H](O)[C@H](C)O1	0	-	0	-75	0
S=C(NN=Cc1ccccn1)N(Cc1ccccn1)Cc1ccccn1	-	-	-	-	59
COc1ccc(CN(CC2CCC(C(=O)O)CC2)C(=S)Nc2ccc(C)c(Cl)c2)cc1 (configuration not stated)	0	0	0	0	0
COc1cc(/C=N\NC(=O)CC#N)ccc1OC/C=C/c1ccccc1	0	0	0	0	69
COc1ccc2ccccc2c1/C=N/Nc1ccc(Cl)c(C(=O)O)c1	0	0	0	0	0
CN1c2ccc(-c3ccc(C#N)cc3)cc2[C@H]2[C@H](CCN2C(=O)c2cccc(F)c2)[C@@H]1CO	-	-	-	-	0
C[C@H]1CN([C@@H](C)CO)C(=O)c2cc(NC(=O)Cc3cn(C)c4ccccc34)ccc2O[C@@H]1CN(C)C(=O)Nc1ccccc1	-	-	-	-	0
COc1ccc(NC(=O)Nc2ccc3c(c2)C(=O)N([C@@H](C)CO)C[C@@H](C)[C@H](CN(C)C(=O)CCCN(C)C)OCCCC[C@@H](C)O3)cc1	-	-	-	-	0
